# Results from PubChem BioAssay AID588590 (National Center for Advancing Translational Sciences (NCATS), 2011).
# In all, about 390,000 compounds went through this assay and about 4,000 (1%) were called active. Roughly 7% stayed inconclusive and do not appear here. Calls come from the whole dose curve; as a rule, active = well fitted inhibition curve with a large enough effect; inconclusive = small, poorly fitted or top-dose-only effect, or another doubt; inactive = no such curve, though single readings can be large or run the other way. The entries come from a sample that favours actives as a whole.
# Molecular target: DNA polymerase iota (Homo sapiens) (UniProt Q9UNA4)
# Experiment: qHTS for Inhibitors of Polymerase Iota
# Conditions: Pol iota fluorescent replication assay, 10 min; series mostly up to 115 µM; activity, negative = inhibition: at the top concentration
# Method in brief: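 Fluorescent replication assay read twice, at 0 min and 10 min after adding 50 nM (final) substrate. Enzyme (10 nM) and compounds were first incubated 15 min at room temperature; enzyme-free buffer wells were negative controls.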
# Potency is the fitted concentration of half-maximal effect.
# DNA polymerase iota (Homo sapiens), sequence (Q9UNA4 whole entry, looked up): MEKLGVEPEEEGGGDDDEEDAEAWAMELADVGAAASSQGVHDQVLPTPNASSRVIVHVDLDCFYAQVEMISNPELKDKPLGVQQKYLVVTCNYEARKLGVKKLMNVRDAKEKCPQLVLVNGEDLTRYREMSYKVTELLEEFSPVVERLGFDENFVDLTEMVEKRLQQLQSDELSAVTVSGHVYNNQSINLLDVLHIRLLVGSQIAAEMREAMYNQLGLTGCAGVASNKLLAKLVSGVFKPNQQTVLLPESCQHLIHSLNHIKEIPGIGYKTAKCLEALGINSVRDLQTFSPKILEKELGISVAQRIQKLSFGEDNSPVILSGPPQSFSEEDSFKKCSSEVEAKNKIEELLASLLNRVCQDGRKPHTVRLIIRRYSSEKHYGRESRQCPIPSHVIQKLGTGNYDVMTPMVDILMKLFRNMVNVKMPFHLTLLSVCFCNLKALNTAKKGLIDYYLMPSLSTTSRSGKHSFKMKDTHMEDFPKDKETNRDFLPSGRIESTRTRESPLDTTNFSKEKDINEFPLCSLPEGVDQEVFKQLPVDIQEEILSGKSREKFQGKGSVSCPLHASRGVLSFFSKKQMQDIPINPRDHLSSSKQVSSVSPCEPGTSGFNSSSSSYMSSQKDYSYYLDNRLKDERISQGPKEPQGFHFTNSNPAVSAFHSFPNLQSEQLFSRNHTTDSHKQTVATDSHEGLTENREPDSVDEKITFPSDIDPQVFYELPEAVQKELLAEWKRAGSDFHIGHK
Compound,"activity, negative = inhibition",Potency
O=C(COC(=O)c1cccc(Br)c1)Nc1cccc2c1C(=O)c1ccccc1C2=O,52.3% (inactive),
COc1ccc(Cn2c(=O)n(-c3ccccc3C)c(=O)c3c4c(sc32)CN(C(C)=O)CC4)cc1,26.2% (inactive),
CCOc1ccc(C(=O)/C=C/c2cn(CC(O)CN3CCCCCC3)c3ccccc23)cc1 (stereo unspecified),-23.7% (inactive),
Cc1ccc(NC(=O)CN2C(=O)C(c3ccc(F)cc3)=NC23CCCCCC3)c(C)c1,,44.7 µM (active)
O=C(Nc1c(-c2ccc(F)cc2)nc2ccccn12)c1cccc(F)c1,-14.9% (inactive),
CCc1cc(=O)oc2c(C)c(OCC(=O)NCCN3CCOCC3)ccc12,,79.4 µM (active)
O=C(CNC(=O)c1ccc2ccccc2c1)Nc1ncccc1O,32% (inactive),
CC(C)(C)C1CCC(NC(=O)c2cnn3c2NC(=C2CC2)C=C3C(F)F)CC1 (stereo unspecified),-18.2% (inactive),
O=S(=O)(Nc1cccc2cccnc12)c1cccc2cccnc12,55.6% (inactive),
Cc1ccc(OCC(=O)OCc2cc(=O)n3nc(C4CC4)sc3n2)cc1,,89.1 µM (active)
COc1ccc(NC(=O)CSc2nc3ccccc3n2CC(=O)N2CCCCC2C)cc1 (stereo unspecified),-7.07% (inactive),
CCc1cccc(C)c1Nc1c(-c2ccc(N(C)C)cc2)nc2ncccn12,7.92% (inactive),
C=Cc1ccc(Cn2c(C(=O)OC)cc3sc(C)cc32)cc1,30% (inactive),
COc1cc(NC(=O)CSc2nc3nc(C)c(Cc4ccc(C)cc4)c(C)n3n2)cc(OC)c1OC,14.9% (inactive),
CCOc1ccc(CNCCSc2nnnn2C)cc1,-4.68% (inactive),
COc1cccc(NC(=O)c2ccc3nc(CCc4ccccc4)oc3c2)c1,0.161% (inactive),
O=C(Cn1c(=O)nc(-c2ccccc2)c2cc(Cl)ccc21)NCc1ccc(Cl)cc1,12.4% (inactive),
CN(c1ccc(O)cc1)c1nc(-c2cccnc2)cs1,5.31% (inactive),
CCCN1CCC(=O)N(C(CSc2ccc(OC)cc2)Cc2ccccc2)CC1 (stereo unspecified),14.6% (inactive),
CC1CCCCN1S(=O)(=O)c1ccc(F)c(C(=O)Nc2ccccc2C(F)(F)F)c1 (stereo unspecified),13.6% (inactive),
CC(=O)N1CCCc2cc(S(=O)(=O)N3CCC(C(=O)NC4CCCCC4)CC3)ccc21,11.2% (inactive),
Cc1ccc(-c2nnc(Nc3ccc(OCC(N)=O)cc3)c3ccccc23)cc1S(=O)(=O)NCC1CCCO1 (stereo unspecified),-5.22% (inactive),
CCOc1ccccc1CNC(=O)Nc1cn(CC(C)C)c(=O)c2ccccc12,,39.8 µM (active)

Compound,"activity, negative = inhibition",Potency
CCOc1ccccc1NC(=O)Cn1nnc(C(=O)Nc2ccc(C)c(C)c2)c1N,-19.8% (inactive),
CN(CCOc1ccccc1)C(=O)c1cc(-c2ccco2)nc2ccccc12,,22.4 µM (active)
Cc1cc(C)c2sc(NC(=O)c3ccc(S(=O)(=O)N4CCCC4)cc3)nc2c1,-1.58% (inactive),
COc1ccccc1N1CCN(C(=O)C2Cc3ccccc3CN2C(=O)c2ccco2)CC1 (stereo unspecified),-9.63% (inactive),
Cc1nc2ccc(S(=O)(=O)NC(C(=O)NCc3ccccc3Cl)C(C)C)cc2s1 (stereo unspecified),66.7% (inactive),
COc1ccc(CCNC(=O)c2c3c(nc4ccccc24)C(=O)N(C2CCCCC2)C3)cc1OC,8.03% (inactive),
O=C(c1cc(-c2ccc(Cl)s2)nc2ccccc12)N1CCOCC1,9.16% (inactive),
CCN1CCN(C(c2ccc(C)cc2)c2c(O)cc(C)n(Cc3ccco3)c2=O)CC1 (stereo unspecified),24.1% (inactive),
CC1CCCN(S(=O)(=O)c2ccc3[nH]c(=O)cc(C(=O)NCCc4ccc(Cl)cc4)c3c2)C1 (stereo unspecified),4.12% (inactive),
O=C(CCc1n[nH]c(=O)[nH]c1=O)N/N=C/c1ccc(Br)o1,5.97% (inactive),
CCOc1ccc(NC(=O)c2ncoc2-c2ccco2)cc1,2.03% (inactive),
O=C(c1ccc2c(c1)N(Cc1ccccc1)C(=O)c1ccccc1S2(=O)=O)N1CCCC1,10.1% (inactive),
CCCNC(=O)C(CC)n1nc(CC)n2c(cc3oc(C)cc32)c1=O (stereo unspecified),16.9% (inactive),
CCOc1ccc(N(C)S(=O)(=O)c2cc(-c3cnc(C)o3)ccc2OC)cc1,10.1% (inactive),
O=C1CCCc2cc(S(=O)(=O)N3CCCC(C(=O)NCc4ccccc4)C3)ccc2N1 (stereo unspecified),4.68% (inactive),
O=C(NCc1ccco1)c1nc2ncccn2n1,3.64% (inactive),
C=C1c2c(Cl)ccc(O)c2C(O)=C2C(=O)[C@]3(O)C(O)=C(C(N)=O)C(=O)[C@@H](N(C)C)[C@@H]3[C@@H](O)C12 (stereo partly specified),,2.51 µM (active)
COc1ccc(OC)c(CNC(=O)CN2C(=O)CCn3nc(-c4cn(C)c5ccccc45)cc32)c1,-3.3% (inactive),
O=C(NCCc1csc(-c2ccc(C(F)(F)F)cc2)n1)C(=O)Nc1ccc(F)c(Cl)c1,20.5% (inactive),
CCOC(=O)C/C(C)=N\Nc1ccc([N+](=O)[O-])cc1[N+](=O)[O-],-3.02% (inactive),
COc1ccc(-c2nc(=N)sn2-c2ccccc2)cc1,-18.6% (inactive),
CC1CCCN(C(=O)c2cc(-c3ccco3)nc3ccccc23)C1 (stereo unspecified),,28.2 µM (active)
O=C(COC(=O)c1ccccc1O)NCc1ccco1,,35.5 µM (active)
